This note sets out measurements from PubChem BioAssay AID2590 (National Center for Advancing Translational Sciences (NCATS), 2010).

Where “and” joins values, the source holds several entries; their conditions need not be identical. Identical values can stand only once. Records with an inconclusive call do not appear. Calls of active or inactive are those of the source. The call rests on the fitted dose curve; in most records, active means well fitted curve in the direction sought with a large enough effect; inconclusive means small, poorly fitted or top-dose-only effect, or another doubt; inactive means no such curve, though single readings can be large or run the other way.
Potency means the concentration at half of the fitted maximal effect.

Lysosomal acid glucosylceramidase (Homo sapiens), sequence (P04062 whole entry N409S): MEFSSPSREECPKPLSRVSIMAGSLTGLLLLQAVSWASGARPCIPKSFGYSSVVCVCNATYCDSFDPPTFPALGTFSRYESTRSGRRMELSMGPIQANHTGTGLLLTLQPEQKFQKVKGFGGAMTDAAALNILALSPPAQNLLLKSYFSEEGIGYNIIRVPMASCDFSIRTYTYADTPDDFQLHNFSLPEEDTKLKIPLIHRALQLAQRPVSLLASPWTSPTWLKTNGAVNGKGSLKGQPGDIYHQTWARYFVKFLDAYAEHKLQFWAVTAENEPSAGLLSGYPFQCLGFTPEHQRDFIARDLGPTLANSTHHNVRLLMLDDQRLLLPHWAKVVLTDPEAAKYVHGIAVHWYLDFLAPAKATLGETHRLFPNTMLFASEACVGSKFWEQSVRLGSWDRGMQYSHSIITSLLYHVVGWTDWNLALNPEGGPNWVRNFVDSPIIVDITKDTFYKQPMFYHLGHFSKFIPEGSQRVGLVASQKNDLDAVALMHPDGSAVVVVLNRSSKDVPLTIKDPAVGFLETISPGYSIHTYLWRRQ

This assay has as its target Lysosomal acid glucosylceramidase (Homo sapiens) (UniProt P04062). Description: qHTS Assay for Inhibitors and Activators of N370S glucocerebrosidase as a Potential Chaperone Treatment of Gaucher Disease: Primary Screen Confirmation. To be noted: N370S glucocerebrosidase enzyme activity, fluorogenic substrate; series mostly up to 54 µM. An excerpt:
NIH Chemical Genomics Center [NCGC]
NIH Molecular Libraries Probe Production Centers Network [MLPCN]
Assay Submitter (PI): Wei Zheng
Glucocerebrosidase (GC) catalyzes the hydrolysis of beta-glucocerebroside to glucose and ceramide in lysosomes. Mutations in the glucocerebrosidase gene result in Gaucher disease, an autosomal recessive lysosomal storage disorder. Many of the mutations encountered in patients with Gaucher disease are missense alterations that may cause misfolding, decreased stability and/or mistrafficking of this lysosomal protein. […] These inhibitors include iminosugar analogs and three non-iminosugar inhibitors identified from a previous HTS of 62,000 compounds with the wild type recombinant enzyme. However, the enhancement of enzyme activity by the chaperone action of an enzyme inhibitor must be balanced against the direct inhibition of the enzyme. An enzyme activator could also function as a chaperone by binding to the enzyme and helping to correct its misfolding and mistrafficking. While activators for GC have not yet been identified, they may have better therapeutic potential than inhibitors. Therefore the discovery and development of chemical activators may provide a new strategy for the chaperone therapy.
We have optimized a new assay using N370S mutant GC derived from the spleen of a Gaucher patient. […] In addition, the MLPCN compound library has expanded, which increases the chance of finding new and better probes.
NCGC Assay Protocol Summary:
This is a fluorogenic enzyme assay with 4-methylumbelliferyl-beta-D-glucopyranoside as the substrate and N370S glucocerebrosidase from human spleen homogenate as the enzyme preparation. Upon the hydrolysis of this fluorogenic substrate, the resulting product, […] which can be detected by a standard fluorescence plate reader. Data were normalized to the controls for basal activity (without enzyme) and 100% activity (with enzyme). The AC50 values were determined from concentration-response data modeled with the standard Hill equation.
Assay buffer: 50 mM citric acid (titrated with potassium phosphate to pH 5.0), 100 mM potassium chloride, 10 mM sodium chloride, 1 mM magnesium chloride, 0.01% Tween-20.
1536-well assay protocol:
(1) Add 2 ul/well of spleen homogenate (27 ug final)
(2) Add 23 nL compounds in DMSO solution. The final titration was 0.5 nM to 58 uM.
(3) Add 2 ul of substrate (1 mM final)
(4) Incubate at 37C for 40 min.
(5) Add 2 ul stop solution (1M NaOH and 1M Glycine mixture, pH 10)
(6) Detect the assay plate in a ViewLux plate reader (PerkinElmer) with Ex=365 nm and Em=440nm.
Keywords: Glucocerebrosidase, beta-glucosidase, Gaucher Disease, pharmacological chaperone, chaperone therapy, high throughput screening, glucocerebrosidase inhibitor, MLSMR, MLSCN, NIH Roadmap, qHTS and NCGC
On to `S=C(NCCCCN(Cc1ccc(Cl)cc1)c1ccc(Br)cn1)NCCCc1cnc[nH]1`, for which the Potency was 0.635 µM (active).

Regarding `O=S(=O)(c1cccc2ccccc12)N1CCN(c2nc(-c3cccs3)nc3ccccc23)CC1`, the Potency is 0.819 µM (active). In the case of `O=C(c1ccccc1)N1CCN(c2nc(-c3cccs3)nc3ccccc23)CC1`, the Potency is 1.42 µM (active). For `CCC(=O)OCCNc1nc(-c2ccccc2)nc2ccccc12`, the Potency is 16 µM (active).

As to `O=[N+]([O-])c1cccc(S(=O)(=O)N2CCN(c3nc(-c4cccs4)nc4ccccc34)CC2)c1`, the Potency was 2.53 µM (active). Take `CC(=O)c1cccc(S(=O)(=O)N2CCN(c3nc(-c4cccs4)nc4ccccc34)CC2)c1`: the Potency is 2.25 µM (active). Regarding `N#Cc1ccc(S(=O)(=O)N2CCN(c3nc(-c4cccs4)nc4ccccc34)CC2)cc1`, the Potency was 2.01 µM (active). The value for `CN(CCN(C)c1nc(-c2cccs2)nc2ccccc12)C(=O)OC(C)(C)C` was 5.8 µM (active); that for `O=S(=O)(c1ccc(F)cc1F)N1CCN(c2nc(-c3cccs3)nc3ccccc23)CC1` was 1.27 µM (active); that for `CC1(C)CCc2cc(S(=O)(=O)N3CCN(c4nc(-c5cccs5)nc5ccccc45)CC3)ccc2O1` was 1.13 µM (active). For `CCCCN(Cc1ccc(Cl)c(Cl)c1)c1ccc(Br)cn1`, the Potency result is “inactive”. As for `O=S(=O)(c1ccccc1)N1CCN(c2nccc(-c3cccs3)n2)CC1`, the Potency entry is “inactive”. In the case of `COCCNC(=O)/C(C#N)=C/c1c(N2CCN(C)CC2)nc2c(C)cccn2c1=O`, the Potency result is “inactive”. With `O=S(=O)(c1cccc(C(F)(F)F)c1)N1CCN(c2nc(-c3cccs3)nc3ccccc23)CC1`, the Potency is 6.35 µM (active). As for `Cc1cc(C)cc(S(=O)(=O)N2CCN(c3nc(-c4cccs4)nc4ccccc34)CC2)c1`, the figure is 1.03 µM (active); as for `S=C(NCCCN(Cc1ccc(Cl)c(Cl)c1)c1ccc(Br)cn1)NCCc1cnc[nH]1`, 18.3 µM (active). As to `Cc1cc2[nH]c(=O)c(=O)[nH]c2cc1S(=O)(=O)N1CCN(c2cccc(C)c2C)CC1`, the Potency is 4.11 µM (active). With `COc1cccc(S(=O)(=O)N2CCN(c3nc(-c4cccs4)nc4ccccc34)CC2)c1`, the Potency was 0.819 µM (active). Take `O=S(=O)(c1ccc2ncccc2c1)N1CCN(c2nc(-c3cccs3)nc3ccccc23)CC1`: the Potency was 0.8 µM (active).

With `Cc1ccc(CC(=O)Nc2cccc(C)n2)cc1`, the Potency result is “inactive”. Consider `O=S(=O)(c1nccs1)N1CCN(c2nc(-c3cccs3)nc3ccccc23)CC1`, for which the Potency was 7.3 µM (active).

Take `CCN(Cc1ccccc1)c1ccc(Br)cn1`: the Potency result is “inactive”. Regarding `Cc1ccc(S(=O)(=O)N2CCN(c3nc(-c4cccs4)nc4ccccc34)CC2)cc1`, the Potency was 259 nM (active) and 730 nM (active) and 366 nM (active). As for `Cc1ccc(S(=O)(=O)N2CCN(c3nc(-c4cccs4)nc4c3ncn4COC(=O)C(C)(C)C)CC2)cc1`, the Potency result is “inactive”. For `O=S(=O)(c1ccc2c(c1)OCO2)N1CCN(c2nc(-c3cccs3)nc3ccccc23)CC1`, the Potency was 0.291 µM (active). Turning to `COc1ccc(NC(=O)Nc2cccc(C)n2)c(OC)c1`, the Potency entry is “inactive”.

For `CCN1CCN(c2nc3c(C)cccn3c(=O)c2/C=C(\C#N)C(=O)NCCOC)CC1`, the Potency entry was “inactive”.

As for `O=S(=O)(c1cccc(F)c1)N1CCN(c2nc(-c3cccs3)nc3ccccc23)CC1`, the Potency was 1.01 µM (active). Consider `O=S(=O)(c1cccc(Br)c1)N1CCN(c2nc(-c3cccs3)nc3ccccc23)CC1`, for which the Potency was 2.53 µM (active). In the case of `O=S(=O)(c1ccc(C(F)(F)F)cc1)N1CCN(c2nc(-c3cccs3)nc3ccccc23)CC1`, the Potency was 2.53 µM (active). The value for `O=S(=O)(c1cccnc1)N1CCN(c2nc(-c3cccs3)nc3ccccc23)CC1` was 3.18 µM (active); that for `CC(C)OCCCNc1nc(-c2ccccc2)nc2ccccc12` was 4.01 µM (active); that for `CC(C)(C)c1ccc(S(=O)(=O)N2CCN(c3nc(-c4cccs4)nc4ccccc34)CC2)cc1` was 1.3 µM (active) and 1.46 µM (active).

For the compound `S=C(NCCCc1cnc[nH]1)NCCCN(Cc1ccc(Cl)cc1)c1ccc(Br)cc1`, the Potency is 1.13 µM (active).

Regarding `O=S(=O)(Cc1ccccc1)N1CCN(c2nc(-c3cccs3)nc3ccccc23)CC1`, the Potency is 2.25 µM (active). Consider `Cc1cc2[nH]c(=O)c(=O)[nH]c2cc1S(=O)(=O)N1CCN(c2cccc(C(F)(F)F)c2)CC1`, for which the Potency was 5.17 µM (active). For the compound `Clc1ccccc1-c1nccc(NCc2ccccc2)n1`, the Potency is 8.91 µM (active).

For the compound `NS(=O)(=O)c1ccc(S(=O)(=O)N2CCN(c3nc(-c4cccs4)nc4ccccc34)CC2)cc1`, the Potency is 3.26 µM (active). With `O=C(Nc1cc(Br)ccc1O)c1cnn2c(C(F)F)cc(C3CC3)nc12`, the Potency entry is “inactive”. `Cc1cc(Cl)nc(NC(=O)Nc2cccc(Cl)c2)n1`: the Potency result was “inactive”.
